This is a sample that favours compounds with a hit; in the whole collection about 12% have one here.
BAZ2B block: qHTS Assay for Inhibitors of BAZ2B. actives 4.4% (n = 360,000). AlphaScreen BAZ2B-H3K14Ac peptide displacement. Potency, µM (top dose mostly 114 µM), without a hit: at the top dose activity change, negative = inhibition, most hits filed as inhibitors; further: on the % scale 0 is the no-effect control and ±100 the full control effect; nearly all actives have a fitted effect of over 60% in size
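BAZ2B (50 nM) with biotin-H3(5-23)K14Ac peptide (50 nM) in PBS pH 7.4, 0.01% Tween-20, preformed 30 min, then compound 30 min at room temperature; top concentration 110uM. AlphaScreen streptavidin donor/nickel chelate acceptor beads (10 ug/mL final), 20 min dark, signal read.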
Sfp PPTase inh: qHTS Assay for Inhibitors of Bacillus subtilis Sfp phosphopantetheinyl transferase (PPTase); Potency, µM, for the others: largest response in the series, negative = inhibition, usual class: inhibitors; AID 1490, 2009; actives 3.5% (n = 310,000); Biochemical Sfp PPTase activity, qHTS; 4'-phosphopantetheinyl transferase ffp (Bacillus subtilis), Q9F4F7;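 further: the enzyme is Sfp with the accession as filed and its product quenches rhodamine fluorescence; 0% = enzyme reaction without inhibitor and -100% = no enzyme wells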
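Buffer: 50 mM Hepes-Na pH 7.6, 10 mM MgCl2, 0.01% Nonidet P-40, 0.01% BSA. Enzyme 15 nM, pre-exposed to compound 15 min; substrates then added and fluorescence change tracked over 30 min.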
HP1b binding inh: HTS for Inhibitors of HP1-beta Chromodomain Interactions with Methylated Histone Tails. Chromobox protein homolog 1 (Homo sapiens), P83916. AlphaScreen HP1-beta / biotin-H3K9me3 peptide binding. Potency, µM (series often up to 114 µM), without a hit: at the top dose activity change, negative = inhibition, hits mostly inhibitors. actives 0.56% (n = 390,000). AID 540317, 2011; further: nearly all actives have a fitted effect of over 70% in size
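Compound inhibition of the preformed complex between 50 nM HP1-beta and 50 nM biotinylated H3K9me3 peptide was read by AlphaScreen. Buffer was PBS pH 7.4 with 0.01% Tween-20. Incubations ran 30 min at room temperature, with 10 ug/mL donor/acceptor beads.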
TDP1 inh: qHTS Assay for Inhibitors of Tyrosyl-DNA Phosphodiesterase (TDP1). Potency, µM (titrated, usually from 130 µM), inactives show at the top dose activity change, negative = inhibition, most hits filed as inhibitors. recombinant TDP1, AlphaScreen DNA substrate cleavage. Tyrosyl-DNA phosphodiesterase 1 (Homo sapiens), Q9NUW8. AID 485290, 2010. actives 0.28% (n = 350,000); further: on the % scale 0 is the no-effect control and ±100 the full control effect; nearly all actives have a fitted effect of over 40% in size
Target sequence (Q9NUW8 whole entry, looked up): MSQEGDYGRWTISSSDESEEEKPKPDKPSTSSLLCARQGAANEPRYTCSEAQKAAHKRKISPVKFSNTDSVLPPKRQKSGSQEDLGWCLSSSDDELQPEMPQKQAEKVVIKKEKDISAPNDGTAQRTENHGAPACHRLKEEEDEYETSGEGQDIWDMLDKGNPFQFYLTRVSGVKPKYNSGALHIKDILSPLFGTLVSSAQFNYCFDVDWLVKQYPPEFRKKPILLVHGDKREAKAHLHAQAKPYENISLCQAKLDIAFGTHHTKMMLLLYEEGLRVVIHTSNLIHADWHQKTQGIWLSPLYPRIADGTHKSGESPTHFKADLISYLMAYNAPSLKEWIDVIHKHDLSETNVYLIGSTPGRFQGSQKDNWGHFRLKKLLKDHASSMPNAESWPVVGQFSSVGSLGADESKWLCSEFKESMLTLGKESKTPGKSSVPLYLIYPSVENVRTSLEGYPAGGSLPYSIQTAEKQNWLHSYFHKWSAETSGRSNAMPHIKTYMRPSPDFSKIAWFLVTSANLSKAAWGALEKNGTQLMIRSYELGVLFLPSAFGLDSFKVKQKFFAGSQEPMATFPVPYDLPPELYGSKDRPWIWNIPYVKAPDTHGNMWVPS
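Steps: enzyme plus compound, 15 min RT; add biotin/phosphotyrosine-FITC oligonucleotide (15 nM final), react 5 min; add donor/acceptor beads (10 ug/ml final), 10 min; read AlphaScreen. Tdp1 at 1 nM final.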
JMJD2A Tudor inh: qHTS Assay for Inhibitors of JMJD2A-Tudor Domain | AlphaScreen JMJD2A-Tudor / H3K4me3 peptide binding | Potency, µM (top dose mostly 114 µM), inactives show top-dose activity change, negative = inhibition, most hits filed as inhibitors | actives 4.4% (n = 390,000) | AID 504339, 2011; further: on the % scale 0 is the no-effect control and ±100 the full control effect; nearly all actives have a fitted effect of over 50% in size
G9a block: qHTS Assay for Inhibitors of Histone Lysine Methyltransferase G9a. Histone-lysine N-methyltransferase EHMT2 (Homo sapiens), Q96KQ7. G9a H3K9 monomethylation, AlphaScreen, 2 h. Potency, µM (series often up to 102 µM), without a hit: at the highest dose activity, negative = inhibition, hits mostly inhibitors. actives 8.8% (n = 350,000); further: on the % scale 0 is the no-effect control and ±100 the full control effect; nearly all actives have a fitted effect of over 75% in size
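AlphaScreen detection with an anti-monomethyl H3K9 antibody quantified product after a 2 h room-temperature reaction containing 500 nM biotinylated H3K9 peptide, 20 µM SAM and 20 nM enzyme, which had been preincubated 15 min with compound.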
Numbers without * were called inactive; ? = inconclusive; . = not tested or not shown; [ ] = dose if it differs, or a comment. The call rests on the fitted dose curve; in most records, active means well fitted curve in the direction sought with a large enough effect; inconclusive means small, poorly fitted or top-dose-only effect, or another doubt; inactive means no such curve, though single readings can be large; an effect the other way counts as inactive or inconclusive. Potency means the concentration at half of the fitted maximal effect.

SMILES	BAZ2B block	Sfp PPTase inh	HP1b binding inh	TDP1 inh	JMJD2A Tudor inh	G9a block
CN(Cc1ccccc1)C(=O)c1cccc(NC(=O)C2CCCN(C(=O)OC(C)(C)C)C2)c1 (stereo unspecified)	.	.	42%	1%	-11%	.
Cc1ccc(NS(=O)(=O)c2cccc(C(=O)NNC(=O)c3cccn3C)c2)c(C)c1	45µM*	11%	-6%	-1%	?	.
CCOC(=O)C1=C(COC(=O)CC(C)c2ccccc2)NC(=O)NC1C (stereo unspecified)	8%	.	51%	1%	-3%	10%[12.7 µM]
COc1cc(C2CC(=O)Nc3c2c(=O)[nH]c2nc4ccccc4n32)ccc1O (stereo unspecified)	-25%	.	-1%	2%	-15%	1%[59 µM]
Cc1cccc2sc(N(CCN(C)C)C(=O)/C=C/c3cccs3)nc12	-35%	32µM*	24%	0%	?	?
CCCc1ccc(OCC(=O)Nc2sc3c(c2C(=O)OCC)CCC(C(C)(C)C)C3)cc1 (stereo unspecified)	-15%	.	21%	-1%[12.3 µM]	-9%	-44%[59 µM]
COc1ccc(N2CCN(C(=O)c3ccccc3F)CC2)c([N+](=O)[O-])c1	?	-1%	?	6%	-30%[11.4 µM]	50µM*
CCC(C)C(=O)Nc1nnc(-c2cccs2)s1 (stereo unspecified)	7%	50µM*	13%	-2%	-12%	14µM*
O=C(O)CN1C(=O)/C(=C/c2ccsc2)SC1=S	79µM*	?	23%	-6%	-12%	32µM*
CCOc1ccc(C(NC(C)=O)c2ccc(OC)c(OC)c2)cc1 (stereo unspecified)	1%	16%	14%	-5%	-8%	1%[59 µM]
CC(=O)Oc1ccc(N(C(C)=O)S(=O)(=O)c2ccc3ccccc3c2)cc1	-4%	-7%	23%	.	-28%	28%
COc1ccc(OCCCC(=O)Nc2cc(Cl)ccc2-n2cncn2)cc1	7%	.	4%	0%	-14%	45µM*
CC1CCN(C(=O)CN(CCc2ccccc2)S(C)(=O)=O)CC1	6%	7%	29%	2%	-7%	7%
Cc1nn2c(-c3cccc(NC(=O)CSc4nc5ccccc5o4)c3)nnc2c2ccccc12	9%	56µM*	3%	-2%	-28%	16µM*
c1ccc(Cn2c(SCc3nc4ccccc4s3)nnc2-c2ccco2)cc1	?	20µM*	?	4%	32µM*	7.1µM*
CCOCCCNC(=S)N1CCCN(c2nc3c(C)c(C)ccc3cc2C#N)CC1	-4%	9%	102%	8%	41%	-2%
O=C(CCS(=O)(=O)c1cccs1)Nc1ccc(C(=O)NC2CCCC2)cc1	-20%	20%	33%	-2%	-4%	-22%
COc1ccc(N2CCN(CCNC(=O)CCS(=O)(=O)c3cccc4nsnc34)CC2)cc1	?	-9%	.	4%	.	45µM*
CC(=O)N1/C(=C/c2ccc(N(C)C)cc2)C(=O)c2ccccc21	10µM*	-26%	22µM*	11%	18µM*	11µM*
CCn1c(=O)c([N+](=O)[O-])c(NCCN(C)C)c2ccccc21	-29%	3.5µM*	29%	1%	-11%	56µM*
O=C1NC(=O)/C(=C/c2ccccc2OCc2ccccc2)S1	-33%	-20%	9%	-1%	-23%	40µM*
CCN(CC)CCN(C(=O)c1cc2ccccc2cc1OC)c1nc2ccc(OC)cc2s1	?	50µM*	-6%	16%	?	45µM*
O=C(CSc1n[nH]c(=O)n1Cc1ccco1)Nc1ccccc1	-15%	2%	31%	5%	0%	2%
COc1ccc(S(=O)(=O)n2cnc3ccccc32)cc1OC	-7%	7%	37%	.	14%	71µM*
c1ccc(-c2nnc(-c3ccccc3)nn2)cc1	?	4%	-18%	.	?	?
SMILES	BAZ2B block	Sfp PPTase inh	HP1b binding inh	TDP1 inh	JMJD2A Tudor inh	G9a block
COc1cc(C(c2c(O)cc(C)[nH]c2=O)c2c(O)cc(C)[nH]c2=O)ccc1O	-3%	7%	-10%	.	-11%	-6%
COC(=O)c1ccc2c(c1)N(C)S(=O)(=O)c1cnc(SCC(=O)C(C)(C)C)nc1-2	-15%	12%	24%	1%	-18%	5µM*
CS(=O)(=O)N1CCN(c2nc(-c3ccccc3)cs2)CC1	?	-3%	-22%	5%	-34%	-1%[59 µM]
CCOC(=O)c1cc([N+](=O)[O-])cc([N+](=O)[O-])c1Sc1ncnc2nc[nH]c12	.	.	12%	.	-31%	.
O=S(=O)(c1cccc(-c2cn3cccnc3n2)c1)N1CCCCCC1	.	0%	51%	8%	-9%	?
C[C@@]12CCC(=O)C=C1CC[C@@H]1[C@@H]2[C@H](O)C[C@]2(C)[C@@H]1CC[C@]2(O)C(=O)CO	.	14%	.	13%[21 µM]	.	24%[21.5 µM]
CN(C)S(=O)(=O)c1cccc2c1C(=O)c1ccccc1C2=O	-37%	1%	30%	5%	-5%	?
COc1cc2nc(Nc3ccc(F)cc3)nc(N)c2cc1OC	-24%	?	28%	-2%	-19%	79µM*
S=c1[nH]nc(Cc2cccs2)n1-c1ccccc1Cl	1%	6%	40%	3%	14µM*	2.2µM*
Cc1cccc2sc(N(CCN(C)C)C(=O)C3CCN(S(=O)(=O)c4cccs4)CC3)nc12	50µM*	.	?	0%	56µM*	32µM*
CCCN(C(=O)CCc1nc(-c2ccc(OC)cc2)no1)c1ccccc1F	47%	.	91%	-2%	53%	29%[59 µM]
Cc1c(Cl)sn(-c2ccc(Cl)cc2)c1=O	40µM*	0.71µM*	?	-1%	3.2µM*	0.71µM*
CCOC(=O)C1Nc2ccc(C(=O)O)cc2C2C=CCC12 (stereo unspecified)	40µM*	22µM*	7.9µM*	.	4µM*	24%[0.501 µM]
CC1CCCN(c2ccc(/C=C(\C#N)c3nn(-c4ccccc4)c(N)c3C#N)cc2[N+](=O)[O-])C1 (stereo unspecified)	?	-2%	-26%	6%	?	22µM*
CCc1cc2c(cc3c(=O)n(CC(=O)NC4CCCCC4)ncn32)s1	0%	.	36%	-2%	8%	7%[59 µM]
CC(=O)c1ccccc1C(=O)N1CCCC(CNC(=O)c2ccccc2Cl)C1 (stereo unspecified)	-5%	17%	13%	1%	28µM*	16%
